The supplement of paper PMC10849652
The full data set covers some 7,900 targets. This sample favours those with a hit. About 0.6% of all pairs of compound and target were hits.

Compound: C#Cc1cccc(Nc2ncnc3cc(OCCOC)c(OCCOC)cc23)c1 [erlotinib]
Test: log2 fold change, soluble protein after heating vs DMSO (PISA); higher = thermal stabilisation; K562 cells, 10 uM, 30 min; active = over 0.2 and 3.5 SD of the protein, either way, in both replicates (recomputed)
Outline: (§1)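 K562 cells at 2×10^6 cells/mL were treated with 10 μM compound for 30 min. Aliquots were heated for 3 min across 48°C-58°C, pooled, and extracted in PBS with 0.5% NP-40 at 4°C; soluble protein was the supernatant after 21,000xg for 90 min. Soluble protein was quantified by TMTpro 16plex LC-MS/MS with channel sums equalised, and reported as log2 fold change in thermal stability against DMSO controls, with values from duplicates.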

UniProt Q9NZC3, sequence (Q9NZC3 whole entry, looked up): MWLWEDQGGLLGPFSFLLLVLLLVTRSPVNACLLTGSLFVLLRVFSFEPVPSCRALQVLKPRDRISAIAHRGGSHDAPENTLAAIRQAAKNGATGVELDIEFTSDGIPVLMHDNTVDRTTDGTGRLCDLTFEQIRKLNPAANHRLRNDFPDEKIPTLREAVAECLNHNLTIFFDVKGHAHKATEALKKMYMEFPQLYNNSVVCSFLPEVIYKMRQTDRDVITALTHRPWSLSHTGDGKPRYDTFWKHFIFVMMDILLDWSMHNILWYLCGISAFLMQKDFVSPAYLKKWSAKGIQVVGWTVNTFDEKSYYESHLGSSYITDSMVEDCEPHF
UniProt P52655, sequence (P52655 whole entry, looked up): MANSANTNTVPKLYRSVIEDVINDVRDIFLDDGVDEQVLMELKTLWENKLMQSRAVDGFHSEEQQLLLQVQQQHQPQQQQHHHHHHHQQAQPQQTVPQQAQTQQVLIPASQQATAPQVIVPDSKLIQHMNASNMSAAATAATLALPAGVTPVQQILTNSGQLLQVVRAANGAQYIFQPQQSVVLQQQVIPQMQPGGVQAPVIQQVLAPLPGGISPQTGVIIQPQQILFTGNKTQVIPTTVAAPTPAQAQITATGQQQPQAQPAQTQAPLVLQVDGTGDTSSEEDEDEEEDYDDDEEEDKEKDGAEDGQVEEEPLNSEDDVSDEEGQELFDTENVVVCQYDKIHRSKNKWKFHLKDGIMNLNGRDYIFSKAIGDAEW
UniProt P21333, sequence (P21333 whole entry, looked up): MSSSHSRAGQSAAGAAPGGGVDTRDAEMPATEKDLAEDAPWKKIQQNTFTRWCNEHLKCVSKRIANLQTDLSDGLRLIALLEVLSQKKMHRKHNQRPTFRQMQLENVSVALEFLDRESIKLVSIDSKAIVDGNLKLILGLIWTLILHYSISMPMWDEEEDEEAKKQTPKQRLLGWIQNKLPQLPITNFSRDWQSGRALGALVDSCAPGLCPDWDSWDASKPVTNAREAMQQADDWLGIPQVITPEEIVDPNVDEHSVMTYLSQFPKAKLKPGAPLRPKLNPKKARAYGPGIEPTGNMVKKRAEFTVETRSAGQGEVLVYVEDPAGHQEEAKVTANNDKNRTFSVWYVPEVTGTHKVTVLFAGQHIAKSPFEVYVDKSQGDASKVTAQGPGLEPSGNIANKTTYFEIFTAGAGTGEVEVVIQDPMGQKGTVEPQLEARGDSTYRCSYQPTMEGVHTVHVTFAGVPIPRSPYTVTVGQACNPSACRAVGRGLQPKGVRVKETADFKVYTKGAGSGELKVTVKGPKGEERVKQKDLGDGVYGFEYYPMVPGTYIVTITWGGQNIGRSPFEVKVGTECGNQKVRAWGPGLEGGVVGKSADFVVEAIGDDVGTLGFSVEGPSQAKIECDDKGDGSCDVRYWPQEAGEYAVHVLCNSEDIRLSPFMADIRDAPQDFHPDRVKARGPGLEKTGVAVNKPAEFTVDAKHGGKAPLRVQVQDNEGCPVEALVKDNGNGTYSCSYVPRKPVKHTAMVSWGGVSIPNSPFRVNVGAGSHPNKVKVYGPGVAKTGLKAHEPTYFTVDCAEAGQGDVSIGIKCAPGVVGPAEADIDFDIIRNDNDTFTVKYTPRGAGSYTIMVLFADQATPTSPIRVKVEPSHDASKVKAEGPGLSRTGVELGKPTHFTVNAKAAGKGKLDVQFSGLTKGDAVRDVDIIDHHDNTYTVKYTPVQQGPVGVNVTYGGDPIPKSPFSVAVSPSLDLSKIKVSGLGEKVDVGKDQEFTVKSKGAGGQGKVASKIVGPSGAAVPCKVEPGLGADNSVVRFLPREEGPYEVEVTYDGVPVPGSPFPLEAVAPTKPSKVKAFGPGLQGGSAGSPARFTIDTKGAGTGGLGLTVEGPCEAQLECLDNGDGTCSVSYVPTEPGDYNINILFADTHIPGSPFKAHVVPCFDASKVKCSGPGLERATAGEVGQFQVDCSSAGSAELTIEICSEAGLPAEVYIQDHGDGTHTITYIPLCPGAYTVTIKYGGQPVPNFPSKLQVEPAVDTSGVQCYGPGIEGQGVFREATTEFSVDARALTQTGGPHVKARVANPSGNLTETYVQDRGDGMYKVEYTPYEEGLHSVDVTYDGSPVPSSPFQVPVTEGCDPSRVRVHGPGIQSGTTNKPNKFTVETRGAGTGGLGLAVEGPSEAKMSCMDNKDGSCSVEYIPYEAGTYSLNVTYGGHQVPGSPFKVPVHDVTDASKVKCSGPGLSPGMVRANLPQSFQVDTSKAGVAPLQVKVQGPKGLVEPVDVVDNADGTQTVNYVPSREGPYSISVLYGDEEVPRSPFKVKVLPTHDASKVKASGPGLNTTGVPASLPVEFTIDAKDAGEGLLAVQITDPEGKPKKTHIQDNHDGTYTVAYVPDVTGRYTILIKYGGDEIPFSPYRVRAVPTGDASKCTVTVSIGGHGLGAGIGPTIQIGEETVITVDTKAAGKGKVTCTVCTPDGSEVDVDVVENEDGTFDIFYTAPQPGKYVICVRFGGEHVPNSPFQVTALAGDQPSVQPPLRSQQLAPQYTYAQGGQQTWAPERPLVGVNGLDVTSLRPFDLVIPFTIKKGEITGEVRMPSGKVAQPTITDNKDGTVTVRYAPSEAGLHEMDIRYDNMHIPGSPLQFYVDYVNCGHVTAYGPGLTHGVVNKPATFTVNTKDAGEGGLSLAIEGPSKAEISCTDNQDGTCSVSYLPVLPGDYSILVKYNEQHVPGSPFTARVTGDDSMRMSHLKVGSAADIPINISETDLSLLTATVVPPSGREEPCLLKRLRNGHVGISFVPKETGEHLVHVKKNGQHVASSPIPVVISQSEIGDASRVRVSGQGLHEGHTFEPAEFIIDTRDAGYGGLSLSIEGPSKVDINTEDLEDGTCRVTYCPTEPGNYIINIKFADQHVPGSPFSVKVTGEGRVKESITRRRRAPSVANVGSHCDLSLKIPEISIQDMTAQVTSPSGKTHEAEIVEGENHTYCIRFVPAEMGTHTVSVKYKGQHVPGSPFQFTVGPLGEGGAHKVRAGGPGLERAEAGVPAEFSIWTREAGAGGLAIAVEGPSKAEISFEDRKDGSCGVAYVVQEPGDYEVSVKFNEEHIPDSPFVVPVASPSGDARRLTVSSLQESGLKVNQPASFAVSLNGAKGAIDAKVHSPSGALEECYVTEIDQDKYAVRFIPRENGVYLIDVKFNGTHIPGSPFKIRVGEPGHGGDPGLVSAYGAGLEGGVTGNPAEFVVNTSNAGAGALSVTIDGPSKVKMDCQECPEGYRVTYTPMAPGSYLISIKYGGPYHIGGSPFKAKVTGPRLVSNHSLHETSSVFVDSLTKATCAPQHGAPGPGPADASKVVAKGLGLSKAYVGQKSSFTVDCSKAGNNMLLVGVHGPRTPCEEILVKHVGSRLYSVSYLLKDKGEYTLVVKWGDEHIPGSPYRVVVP
UniProt P50213, sequence (P50213 whole entry, looked up): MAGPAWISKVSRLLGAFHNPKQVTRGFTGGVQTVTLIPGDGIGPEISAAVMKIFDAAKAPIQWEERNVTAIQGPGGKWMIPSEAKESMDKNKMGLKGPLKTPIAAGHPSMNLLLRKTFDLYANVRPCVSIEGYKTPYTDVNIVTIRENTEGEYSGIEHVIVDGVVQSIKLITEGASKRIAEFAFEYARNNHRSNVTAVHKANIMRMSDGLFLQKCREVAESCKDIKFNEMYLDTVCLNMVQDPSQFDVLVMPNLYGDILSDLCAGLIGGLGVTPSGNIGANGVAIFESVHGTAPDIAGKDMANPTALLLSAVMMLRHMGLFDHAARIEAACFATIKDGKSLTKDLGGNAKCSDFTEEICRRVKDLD
UniProt Q96HJ9, sequence (Q96HJ9 whole entry, looked up): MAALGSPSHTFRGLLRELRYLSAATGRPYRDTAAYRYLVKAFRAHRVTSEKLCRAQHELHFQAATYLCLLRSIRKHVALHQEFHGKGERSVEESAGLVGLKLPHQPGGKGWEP
UniProt Q53FT3, sequence (Q53FT3 whole entry, looked up): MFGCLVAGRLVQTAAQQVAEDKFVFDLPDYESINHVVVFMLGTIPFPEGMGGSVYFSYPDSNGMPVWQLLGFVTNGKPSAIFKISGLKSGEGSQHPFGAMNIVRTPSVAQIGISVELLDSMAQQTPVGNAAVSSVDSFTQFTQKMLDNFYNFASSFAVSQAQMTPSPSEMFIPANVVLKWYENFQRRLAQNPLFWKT
UniProt P36969, sequence (P36969 whole entry, looked up): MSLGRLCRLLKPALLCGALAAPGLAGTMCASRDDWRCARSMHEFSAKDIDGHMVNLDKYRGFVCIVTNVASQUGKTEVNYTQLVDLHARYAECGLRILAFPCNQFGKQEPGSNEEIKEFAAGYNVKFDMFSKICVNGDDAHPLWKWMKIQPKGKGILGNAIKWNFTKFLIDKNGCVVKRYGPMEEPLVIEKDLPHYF
UniProt Q00688, sequence (Q00688 whole entry, looked up): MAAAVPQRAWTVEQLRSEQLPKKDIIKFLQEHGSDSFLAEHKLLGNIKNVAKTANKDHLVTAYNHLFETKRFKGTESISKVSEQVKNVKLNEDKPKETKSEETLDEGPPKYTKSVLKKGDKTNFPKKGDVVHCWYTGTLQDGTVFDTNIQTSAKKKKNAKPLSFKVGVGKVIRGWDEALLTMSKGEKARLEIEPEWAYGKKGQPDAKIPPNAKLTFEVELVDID
UniProt Q10472, sequence (Q10472 whole entry, looked up): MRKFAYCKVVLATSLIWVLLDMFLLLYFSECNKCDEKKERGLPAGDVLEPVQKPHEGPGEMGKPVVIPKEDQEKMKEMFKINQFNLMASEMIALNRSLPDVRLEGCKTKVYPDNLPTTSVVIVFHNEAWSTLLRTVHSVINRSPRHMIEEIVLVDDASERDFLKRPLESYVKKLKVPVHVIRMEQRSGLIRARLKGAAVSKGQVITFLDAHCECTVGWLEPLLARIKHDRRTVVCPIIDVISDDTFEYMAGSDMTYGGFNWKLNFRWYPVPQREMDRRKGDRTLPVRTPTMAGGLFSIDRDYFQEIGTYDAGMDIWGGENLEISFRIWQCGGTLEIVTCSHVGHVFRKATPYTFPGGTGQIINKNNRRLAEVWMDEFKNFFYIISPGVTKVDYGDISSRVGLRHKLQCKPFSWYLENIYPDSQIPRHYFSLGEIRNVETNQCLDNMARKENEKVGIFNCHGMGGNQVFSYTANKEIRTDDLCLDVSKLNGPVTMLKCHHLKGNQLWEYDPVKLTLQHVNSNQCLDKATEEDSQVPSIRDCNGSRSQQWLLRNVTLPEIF

log2 fold change, inactive:
HIST2H3A (UniProt Q71DI3) 0.113
FLNA (UniProt P21333) 0.022
H2AFX (UniProt P16104) 0.05
GTF2A1 (UniProt P52655) -0.011
GATA1 (UniProt P15976) 0.05
GALNT1 (UniProt Q10472) -0.001
FMC1 (UniProt Q96HJ9) 0
GDE1 (UniProt Q9NZC3) 0.014
IDH3A (UniProt P50213) 0.021
FARS2 (UniProt O95363) 0
FYB1 isoform 3 (UniProt O15117) 0.019

Compound: C/C(=N\NC(=O)C1=CC(=CC=C1)S(=O)(=O)N2CCOCC2)/C3=C(C=CC(=C3)Cl)O
Test: as above
Outline: as §1

log2 fold change, inactive:
FKBP3 (UniProt Q00688) 0.014
GPX4 (UniProt P36969) 0.035
HEXA (UniProt P06865) -0.012
HECTD1 (UniProt Q9ULT8) 0.127
GLUD2 (UniProt P49448) -0.028
GBF1 (UniProt Q92538) 0.077
HIKESHI (UniProt Q53FT3) 0.1
HBZ (UniProt P02008) 0.077
HIP1 (UniProt O00291) 0.033
HADHB (UniProt P55084) 0.112
GTPBP6 (UniProt O43824) -0.017
GOLPH3 (UniProt Q9H4A6) 0.073
GSTO1 (UniProt P78417) 0.007
